Source: PubChem BioAssay (NCATS)
Records with an inconclusive call do not appear. The source made the active and inactive calls. Calls come from the whole dose curve; as a rule, active = well fitted curve in the direction sought with a large enough effect; inconclusive = small, poorly fitted or top-dose-only effect, or another doubt; inactive = no such curve, though single readings can be large; an effect the other way counts as inactive or inconclusive.

Tests used:
[1] = biological target: Glutathione peroxidase 1 (Homo sapiens) (UniProt P07203); test: Primary qHTS Assay for Inhibitors of Recombinant Selenoprotein Glutathione Peroxidase 1 (GPX1) (AID 1845191); note: nearly all actives have a fitted effect of over 65% in size
Procedure, shortened: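 GR-coupled readout: NADPH consumption tracked by fluorescence, ex 340/em 450 nm, at t=0 and after 15 min at RT. Final mix 10 nM GPX1, 1 mM GSH, 0.5 mM CHP, 0.5 mM NADPH, 100 nM GR, 0.01% BSA, following 30 min enzyme–compound preincubation.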

[2] = biological target: Phospholipid hydroperoxide glutathione peroxidase GPX4 (Homo sapiens) (UniProt P36969); test: Primary qHTS Assay for Inhibitors of Recombinant Selenoprotein Glutathione Peroxidase 4 (GPX4) (AID 1845192); note: nearly all actives have a fitted effect of over 65% in size
Procedure, shortened: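 Steps: GPX4 plus compound, 30 min RT; add GR/GSH/NADPH master mix; start with cumene hydroperoxide; read 340/450 nm fluorescence at 0 and 15 min. Finals were 200 nM GPX4, 1 mM GSH, 0.5 mM CHP, 0.5 mM NADPH, 100 nM GR.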

[3] = biological target: Luciferin 4-monooxygenase (Photinus pyralis) (UniProt P08659); test: Primary firefly luciferase (FLuc) qHTS assay for identification of artifact compounds. (AID 1845220); note: nearly all actives have a fitted effect of over 60% in size; note: potency is the fitted concentration of half-maximal effect
Procedure, shortened: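 D-luciferin and ATP (10 uM each, final) in Tris acetate buffer pH 7.6 were incubated with compounds for 15 min at room temperature. The reaction was started with 10 nM Photinus pyralis luciferase and luminescence read after 5 min. Percent inhibition was fitted to a 4-parameter Hill equation.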

[4] = Primary fluorescence-based thiol-reactive (MSTI) qHTS assay for identification of artifact compounds. (AID 1845221); note: nearly all actives have a fitted effect of over 65% in size; note: potency is the fitted concentration of half-maximal effect
Procedure, shortened: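 MSTI probe at 4 uM final in 2% DMSO/PBS pH 7.4; compounds, 1 h at room temperature in dark. Fluorescence Ex/Em 525/598 nm, normalised to Acetyl-MSTI and MSTI, fitted to 4-parameter Hill.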

[5] = test system: Nanoluciferase (engineered Oplophorus gracilirostris luciferase); test: Primary Nanoluciferase (NLuc) qHTS assay for identification of artifact compounds. (AID 1845222); note: series mostly up to about 54 µM
Procedure, shortened: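 Diluted conditioned medium from NLuc-expressing S16 cells treated with compounds for 15 min at room temperature, then Nano-Glo substrate added; luminescence read after 5 min. Percent inhibition versus no-enzyme and DMSO controls fitted to 4-parameter Hill equation.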

Measured: Potency

Chain of Glutathione peroxidase 1 (Homo sapiens) (P07203 whole entry, looked up): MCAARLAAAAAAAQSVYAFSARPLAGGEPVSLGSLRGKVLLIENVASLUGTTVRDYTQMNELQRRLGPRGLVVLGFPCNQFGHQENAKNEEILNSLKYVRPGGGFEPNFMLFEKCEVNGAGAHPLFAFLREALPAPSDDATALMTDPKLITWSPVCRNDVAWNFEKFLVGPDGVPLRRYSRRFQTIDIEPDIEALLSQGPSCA
Chain of Phospholipid hydroperoxide glutathione peroxidase GPX4 (Homo sapiens) (P36969 whole entry, looked up): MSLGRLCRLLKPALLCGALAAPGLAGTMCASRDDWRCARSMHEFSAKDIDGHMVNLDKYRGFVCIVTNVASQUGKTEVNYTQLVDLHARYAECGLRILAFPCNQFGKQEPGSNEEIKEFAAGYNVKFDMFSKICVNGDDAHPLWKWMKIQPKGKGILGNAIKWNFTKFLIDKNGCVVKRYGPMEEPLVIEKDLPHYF

C[C@]1(CO)CN(c2cc(C(=O)Nc3ccc4c(c3)-c3c(c(C(N)=O)nn3-c3ccc(F)cc3)CC4)c(Cl)cn2)C[C@@]1(C)CO
inactive: [1] | [2] | [3] | [4]

COc1cccc(-c2ccc(NC(=O)C3=C(C(=O)O)CCC3)c(F)c2)c1
inactive: [1] | [2] | [4]
active: [3] 5.36 µM

NC(=O)Nc1cc(-c2cccc(F)c2)sc1C(=O)N[C@H]1CCCNC1
inactive: [1] | [2] | [3]

CC(C)c1noc(N2CCC(COc3ccc(-c4ccc(S(C)(=O)=O)cc4)nc3)CC2)n1
inactive: [1] | [2] | [3] | [4]

O=C(Nc1cc(C(F)(F)F)cc(C(F)(F)F)c1)c1cc(Cl)ccc1O
inactive: [1] | [2] | [3] | [5]

C1Cc2[nH]nc(-c3nn[nH]n3)c2C1
inactive: [1] | [2] | [3] | [4] | [5]

C=CC(=O)Nc1cccc(Oc2nc(Nc3ccc(N4CCN(C)CC4)cc3OC)ncc2Cl)c1
active: [4] 2.67 µM
inactive: [1] | [2] | [3] | [5]

CCc1cc2c(cc1N1CCC(N3CCOCC3)CC1)C(C)(C)c1[nH]c3cc(C#N)ccc3c1C2=O
inactive: [1] | [2] | [3] | [4] | [5]

Cc1ccc2nc(NC(=O)CSc3nc4c(c(=O)n3-c3ccccc3)SCC4)sc2c1
inactive: [1] | [2] | [3] | [4] | [5]

O=C(O)CCCc1c[nH]c2ccccc12
inactive: [1] | [2] | [3] | [4] | [5]

O=C(Nc1nc2cccc(-c3ccc(CN4CCS(=O)(=O)CC4)cc3)n2n1)C1CC1
inactive: [1] | [2] | [3] | [4] | [5]

COc1cc2nccc(Oc3ccc(NC(=O)C4(C(=O)Nc5ccc(F)cc5)CC4)cc3)c2cc1OC
inactive: [1] | [2] | [3] | [4] | [5]

CC(C)c1cc(C(=O)N2Cc3ccc(CN4CCN(C)CC4)cc3C2)c(O)cc1O
inactive: [1] | [2] | [3] | [4] | [5]

CC[C@@]1(O)C(=O)OCc2c1cc1n(c2=O)Cc2cc3cc(O)ccc3nc2-1
inactive: [1] | [2] | [3] | [5]

NC(=O)c1c(OCc2c(F)cc(Br)cc2F)nsc1NC(=O)NCCCCN1CCCC1
inactive: [1] | [2] | [3] | [4]

Cc1cc(C(=O)N2CCN(c3cccc(Cl)c3)CC2)n(-c2ccccc2)n1
inactive: [1] | [2] | [3] | [4] | [5]

Cn1cc(-c2ccncc2)c(-c2ccc(OCc3ccc4ccccc4n3)cc2)n1
inactive: [1] | [2] | [3] | [4]

CN(C)CC(C)(C)CNc1nn2c(-c3ccccc3)nnc2cc1C1CCC1
inactive: [1] | [2] | [3] | [4]

COc1ccc(C(=O)CC2(O)C(=O)Nc3c(Cl)ccc(Cl)c32)cc1 (stereo not given)
inactive: [1] | [2] | [3] | [4] | [5]

CS(=O)(=O)N1CCN(Cc2cc3nc(-c4cccc5[nH]ncc45)nc(N4CCOCC4)c3s2)CC1
inactive: [1] | [2] | [3] | [4] | [5]
